According to PubChem BioAssay (NCI):
This is part of a sample that, as a whole, favours compounds with a hit. Of some 79,000 tested, about 15% had one in any assay. Active and inactive are the calls of the source. Cut-off read from the data, not from the text of the source: active = growth inhibition above about 70%; inactive = the rest. Where a SMILES comes first, the peptide text is derived from it. [ ]: non-standard residue; d: D form. The star is where a group is joined. Ac5c = NC1(C(=O)O)CCCC1; Cbz = O=C(OCc1ccccc1)*

Assay: NCI Yeast Anticancer Drug Screen. Data for the sgs1 mgt1 strain (AID 161);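 note: 0% = growth of cultures given vehicle only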
Details: S. cerevisiae sgs1 mgt1 strain, at 50.0 µM, stronger effect = higher value
Outline: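 Test agents were incubated with a DNA-repair-mutant yeast strain. Growth was then read and compared against vehicle-treated controls.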
With CC(=O)CC(=O)Nc1cccc(C)c1 the growth inhibition was 2.8% (inactive).
In the case of CCC(C)CN1C(=O)NC(C)(Cc2ccccc2)C1=O (stereo not given), the growth inhibition is reported as 1.15% (inactive).
With Cc1ccc(C(=O)Nc2ccc(S(=O)(=O)O)c3cc(S(=O)(=O)O)cc(S(=O)(=O)O)c23)cc1N the growth inhibition was -54.5% (inactive).
In the case of O=C(O)c1ccncc1C(=O)c1csc2ccccc12, the growth inhibition is reported as 27.1% (inactive).
With COc1ccc(/C=C/C(C)=O)c(OC)c1 the growth inhibition was 2.15% (inactive).
In the case of CS1(=O)=NC(=O)C(N2C(=O)c3ccccc3C2=O)CC1 (stereo not given), the growth inhibition is reported as -0.95% (inactive).
For BrC1CC2CCCCC2CC1Br (stereo not given), the growth inhibition was 21.4% (inactive).
For Nc1nc(Cl)c2nc(Cl)n(C3OC(CO)C(O)C3O)c2n1 (stereo not given), the growth inhibition was -8.7% (inactive).
With Nc1nc(-c2cc(-c3ccco3)nc(N)n2)cc(-c2ccco2)n1 the growth inhibition was -20.8% (inactive).
With COC(=O)C(/C(=N/NC(N)=O)C(=O)Nc1c(C)cccc1C(C)(C)C)c1nc2ccc(Cl)cc2[nH]c1=O (stereo not given) the growth inhibition was -7.4% (inactive).
For Cc1ccc(Nc2nc(C)c(C(=O)CC(=O)C(=O)Nc3c(C)cccc3C(C)(C)C)s2)cc1, the growth inhibition was -0.4% (inactive).
With Clc1nc2ccccc2s1 the growth inhibition was -24.8% (inactive).
In the case of O=C(O)/C(=C(\CO)c1ccccc1)c1ccccc1, the growth inhibition is reported as 11% (inactive).
In the case of CCCCC(=O)CCC(=O)O, the growth inhibition is reported as 4.95% (inactive).
For O=C(O)CSc1ccn(Cc2ccccc2)c1, the growth inhibition was -43.1% (inactive).
In the case of O=C(O)CNC(=O)C1(NC(=O)CNC(=O)OCc2ccccc2)CCCC1 (Cbz-Gly-[Ac5c]-Gly-OH), the growth inhibition is reported as 11.2% (inactive).
With O=c1c2ccccc2n2c(-c3ccc(O)cc3)nnc2n1-c1ccccc1 the growth inhibition was 4.4% (inactive).
In the case of COc1ccccc1/C=C1\C(=O)N(C(=O)Cc2ccccc2)N=C1C, the growth inhibition is reported as -54.2% (inactive).
For CCOC(=O)/C(O)=C(/C=N\C(=S)Nc1ccccc1Cl)C(=O)OCC, the growth inhibition was -28.4% (inactive).
With O=C1CC[C@H](NC(=O)Cc2ccccc2)C(=O)N1 the growth inhibition was -14.4% (inactive).
For CN(C)C(=S)/N=c1\ss/c(=N\C(=S)N(C)C)n1-c1ccc2c(c1)OCO2, the growth inhibition was -3.45% (inactive).
In the case of COC(=O)C1Cc2ccccc2C1=O (stereo not given), the growth inhibition is reported as -14.8% (inactive).
In the case of CCCCCCSCCO, the growth inhibition is reported as -11.9% (inactive).
In the case of Cc1nc(N=C(N)N)nc2ccccc12, the growth inhibition is reported as 10.7% (inactive).
In the case of CCOC(=O)c1[nH]n(-c2ccccc2)c(=O)c1/C=N/C(=S)Nc1c(CC)cccc1CC, the growth inhibition is reported as -18.2% (inactive).
For CC1=C(O[Si](C(C)C)(C(C)C)C(C)C)C2CC1(OS(=O)(=O)C(F)(F)F)[C@H]1C(=O)N(c3ccccc3)C(=O)[C@@H]21 (stereo not given in full), the growth inhibition was 0.3% (inactive).
With CC1SC2(C(=O)Nc3ccccc32)N(c2ccc(Cl)cc2)C1=O (stereo not given) the growth inhibition was -12.4% (inactive).
With O=C(NCCN1CCOCC1)c1ccc(C(=O)NCCN2CCOCC2)cc1 the growth inhibition was 32.6% (inactive).
In the case of CC(=O)OCC1OC(OCC(OC(C)=O)C(OC(C)=O)C(OC(C)=O)c2cnn(-c3ccccc3)n2)C(OC(C)=O)C(OC(C)=O)C1OC(C)=O (stereo not given), the growth inhibition is reported as 2.65% (inactive).
With Nc1nc(CCC(=O)O)cs1 the growth inhibition was 4.9% (inactive).
In the case of Nc1ncnc2c1ncn2C1CCN(CCO)C1=O (stereo not given), the growth inhibition is reported as -29.1% (inactive).
With COC(=N)c1nnn(-c2ccccc2)n1 the growth inhibition was -5.05% (inactive).
For Cc1ccc(C(=O)Cc2ccccc2)cc1, the growth inhibition was 4.85% (inactive).
With CCC1(CC)C(=O)N(C(=O)c2ccc(C)cc2)N(C(=O)c2ccc(C)cc2)C1=O the growth inhibition was 14.6% (inactive).
For O=c1[nH]nc(Cc2ccccc2)n1/N=C\c1ccccc1, the growth inhibition was -28.1% (inactive).
With CCOC(=O)c1c(C)c2c(n1C)CC/C(=C\N1CCN(c3ccccc3)CC1)C2=O the growth inhibition was -19.5% (inactive).
In the case of COc1ccc(NS(=O)(=O)c2ccc(NCc3c4ccccc4nc4ccccc34)cc2)nn1, the growth inhibition is reported as 17.2% (inactive).
In the case of O=C(Nc1ccccc1[N+](=O)[O-])OCc1ccccc1, the growth inhibition is reported as 13.5% (inactive).
For CC1(C)C(N)C(C)(C)C1N (stereo not given), the growth inhibition was -0.3% (inactive).
With O=C1CN(N2CCOCC2)CC(=O)N2CCCCN12 the growth inhibition was 13.9% (inactive).
